Calls of active or inactive are those of the source. The calls were made as follows: active = hit-call score of the fitted dose curve at least 0.9, where 1 is the maximum; inactive = score below 0.9.

Read-out in assay [1]: Macrophage colony-stimulating factor (MCSF), CSF1 (gene 1435)
In words: BSK_LPS_MCSF: BioMAP Diversity Plus: LPS Assay for Macrophage colony-stimulating factor (MCSF) Biomarker Activity (AID 2283083). Particulars: primary human HUVEC with PBMC; actives raise or lower the signal. The essentials:
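HUVEC–PBMC co-culture, M-CSF measured by ELISA 24 h after chemical dosing. Fitted in both directions relative to DMSO as negative control; overt cytotoxicity assessed by SRB total-protein staining in parallel cultures.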

Read-out in assay [2]: Tissue Factor, F3 (gene 2152)
Kind of assay: BSK_LPS_TissueFactor: BioMAP Diversity Plus: LPS Assay for Tissue Factor Biomarker Activity (AID 2283084). The conditions noted are these: primary human HUVEC with PBMC; actives raise or lower the signal. The essentials:
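Human umbilical vein endothelial cells co-cultured with PBMC were dosed with compound. Cell-surface CD142 was measured by ELISA 24 h later. Activity was fitted bidirectionally against DMSO, with SRB total-protein staining in parallel cultures for cytotoxicity.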

Read-out in assay [3]: Tumor necrosis factor (Homo sapiens) (UniProt P01375)
Kind of assay: BSK_LPS_TNFa: BioMAP Diversity Plus: LPS Assay for Tumour Necrosis Factor alpha (TNFa) Biomarker Activity (AID 2283085). The conditions noted are these: primary human HUVEC with PBMC; actives raise or lower the signal. The essentials:
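Human umbilical vein endothelial cells co-cultured with PBMC and stimulated with LPS. TNFa was measured by ELISA 24 h after chemical dosing, fitted bidirectionally relative to DMSO.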

Read-out in assay [4]: Vascular cell adhesion molecule 1 (VCAM1), VCAM1 (gene 7412)
In words: BSK_LPS_VCAM1: BioMAP Diversity Plus: LPS Assay for Vascular cell adhesion molecule 1 (VCAM1) Biomarker Activity (AID 2283086). The conditions noted are these: primary human HUVEC with PBMC; actives raise or lower the signal. The essentials:
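Human umbilical vein endothelial cells co-cultured with PBMC and stimulated with LPS; VCAM-1 measured by ELISA 24 h after dosing. Bidirectional curve fitting against DMSO baseline; cytotoxicity tracked in parallel by SRB total-protein staining.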

Read-out in another assay: CD38, CD38 (gene 952)
Kind of assay: BSK_SAg_CD38: BioMAP Diversity Plus: SAg Assay for CD38 Biomarker Activity (AID 2283087). Particulars: primary human HUVEC with PBMC; actives raise or lower the signal. The essentials: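 Human HUVEC plus PBMC co-culture stimulated with superantigen; CD38 measured by ELISA 24 h after chemical dosing. Fluorescence read-out, bidirectional fit against DMSO; cytotoxicity tracked in parallel by SRB and Alamar Blue.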

Read-out in the next assay: CD40, CD40 (gene 958)
Kind of assay: BSK_SAg_CD40: BioMAP Diversity Plus: SAg Assay for CD40 Biomarker Activity (AID 2283088). Particulars: primary human HUVEC with PBMC; actives raise or lower the signal. The essentials: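 HUVEC plus PBMC co-culture, superantigen-activated, with CD40 read by ELISA 24 h after dosing. Curves fitted in both directions against DMSO. Overt cytotoxicity checked by parallel SRB total-protein staining.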

Read-out in a further assay: CD69, CD69 (gene 969)
In words: BSK_SAg_CD69: BioMAP Diversity Plus: SAg Assay for CD69 Biomarker Activity (AID 2283089). The conditions noted are these: primary human HUVEC with PBMC; actives raise or lower the signal. The essentials: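 Endothelial/PBMC co-culture; chemical added; 24 h incubation; CD69 ELISA with fluorescence detection; bidirectional fit vs DMSO.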

Read-out in assay [5]: Monocyte Chemoattractant Protein-1 (MCP1), CCL2 (gene 6347)
Kind of assay: BSK_SAg_MCP1: BioMAP Diversity Plus: SAg Assay for Monocyte Chemoattractant Protein-1 (MCP1) Biomarker Activity (AID 2283090). The conditions noted are these: primary human HUVEC with PBMC; actives raise or lower the signal. The essentials:
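MCP-1 levels in the endothelial–PBMC SAg co-culture were quantified by ELISA at 24 h post-dosing; both increases and decreases versus DMSO scored. Cytotoxicity monitored by SRB total protein in parallel cultures.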

Read-out in assay [6]: E-selectin (Homo sapiens) (UniProt P16581)
In words: BSK_SAg_Eselectin: BioMAP Diversity Plus: SAg Assay for Eselectin Biomarker Activity (AID 2283091). The conditions noted are these: primary human HUVEC with PBMC; actives raise or lower the signal. The essentials:
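Human umbilical vein endothelial cells co-cultured with peripheral blood mononuclear cells, SAg system. E-selectin is measured by ELISA 24 h after dosing and fitted bidirectionally against DMSO. Cytotoxicity is checked by SRB staining of parallel cultures.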

Read-out in assay [7]: Monokine induced gamma interferon (MIG), CXCL9 (gene 4283)
In words: BSK_SAg_MIG: BioMAP Diversity Plus: SAg Assay for Monokine induced gamma interferon (MIG) Biomarker Activity (AID 2283092). Particulars: primary human HUVEC with PBMC; actives raise or lower the signal. The essentials: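 Measures CXCL9 protein by ELISA in a human vascular primary-cell co-culture (umbilical vein endothelium with PBMC) 24 h after chemical addition. Activity is scored up or down from the DMSO control.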

The nature of assay [8]: BSK_SAg_PBMCCytotoxicity: PBMC Cytotoxicity Assessment in the BioMAP Diversity Plus: SAg Assay (AID 2283093).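 Also: PBMC viability measured as Alamar Blue reduction fluorescence at 546/580 nm; fitted both ways against DMSO so a hit may be loss or gain of signal.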 The conditions noted are these: primary human HUVEC with PBMC. The essentials:
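Human umbilical vein endothelial cells co-cultured with PBMC; PBMC (75,000/well) pre-treated with compound 1 h, then activated with SEB and TSST-1 (20 ng/mL final each) for 90 h. Alamar Blue added 6 h, fluorescence 546/580 nm; bidirectional fit versus DMSO.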

Read-out in assay [9]: Interleukin-8 (IL8), CXCL8 (gene 3576)
In words: BSK_SAg_IL8: BioMAP Diversity Plus: SAg Assay for Interleukin-8 (IL8) Biomarker Activity (AID 2283094). Particulars: primary human HUVEC with PBMC; actives raise or lower the signal. The essentials: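 Human umbilical vein endothelial cells co-cultured with PBMC, stimulated with superantigen; IL-8 measured by ELISA 24 h after chemical dosing. Bidirectional fitting versus DMSO; SRB staining in parallel cultures tracks cytotoxicity.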

A short description of assay [10]: BSK_SAg_Proliferation: Cell Proliferation Assessment in the BioMAP Diversity Plus: SAg Assay (AID 2283095). The conditions noted are these: primary human HUVEC with PBMC. The essentials: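 Human umbilical vein endothelial cells co-cultured with PBMC; sulforhodamine B total-protein staining (0.1% SRB after 10% TCA fixation, absorbance 560 nm) at 96 h in sub-confluent culture. Fitted bidirectionally against DMSO.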

Assay [11] can be described thus: BSK_SAg_SRB: Viability Assessment in the BioMAP Diversity Plus: SAg Assay (AID 2283096).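 Also: cells read one day after compound addition; hits may be either gain or loss of signal compared with DMSO.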 Particulars: primary human HUVEC with PBMC. The essentials:
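Endothelial/PBMC primary human co-culture; compound 24 h; fix 10% TCA, stain 0.1% SRB, A560; protein content as cytotoxicity proxy; bidirectional curve fit, DMSO = baseline.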

Tumor necrosis factor (Homo sapiens), sequence (P01375 whole entry, looked up): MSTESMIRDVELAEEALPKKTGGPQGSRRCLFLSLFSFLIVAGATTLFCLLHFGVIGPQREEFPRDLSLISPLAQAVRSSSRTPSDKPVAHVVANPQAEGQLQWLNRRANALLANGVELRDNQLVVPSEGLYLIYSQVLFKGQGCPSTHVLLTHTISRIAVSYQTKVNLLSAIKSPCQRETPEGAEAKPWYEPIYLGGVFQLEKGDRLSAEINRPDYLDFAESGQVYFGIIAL
E-selectin (Homo sapiens), sequence (P16581 whole entry, looked up): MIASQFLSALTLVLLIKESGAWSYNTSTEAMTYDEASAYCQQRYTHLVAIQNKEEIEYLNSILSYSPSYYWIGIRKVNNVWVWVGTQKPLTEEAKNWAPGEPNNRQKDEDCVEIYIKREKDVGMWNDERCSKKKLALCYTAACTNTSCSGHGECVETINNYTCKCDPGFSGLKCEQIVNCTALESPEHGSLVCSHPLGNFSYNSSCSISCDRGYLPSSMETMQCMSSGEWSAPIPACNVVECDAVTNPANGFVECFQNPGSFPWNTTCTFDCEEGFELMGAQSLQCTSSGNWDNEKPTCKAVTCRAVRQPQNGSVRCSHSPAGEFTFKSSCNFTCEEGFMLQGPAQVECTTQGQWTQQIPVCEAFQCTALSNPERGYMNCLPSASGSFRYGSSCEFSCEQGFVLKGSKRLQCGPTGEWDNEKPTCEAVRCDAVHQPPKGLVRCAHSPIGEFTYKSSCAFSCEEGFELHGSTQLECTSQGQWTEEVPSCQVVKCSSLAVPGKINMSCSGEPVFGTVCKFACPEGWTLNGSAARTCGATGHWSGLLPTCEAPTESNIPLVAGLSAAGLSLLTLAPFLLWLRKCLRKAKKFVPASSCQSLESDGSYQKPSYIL

Take `CC[C@H]1OC(=O)[C@H](C)[C@@H](O[C@H]2C[C@@](C)(OC)[C@@H](O)[C@H](C)O2)[C@H](C)[C@@H](O[C@@H]2O[C@H](C)C[C@H](N(C)C)[C@H]2O)[C@](C)(O)C[C@@H](C)C(=O)[C@H](C)[C@@H](O)[C@]1(C)O`: the outcome in [1] was “inactive”; in assay [2], “inactive”; in [3] it was “inactive”; in [4], “inactive”; in the assay with CD38, CD38 (gene 952), “inactive”; with CD40, CD40 (gene 958), “inactive”. The outcome is “inactive” with CD69, CD69 (gene 969); “inactive” in [5]; “inactive” in [6]; “inactive” in assay [7]; “inactive” in [8]; “inactive” in assay [9]. For the same compound, the result in [10] and in assay [11] was inactive.

Regarding `O=C1CCCCCN1`, the outcome was “inactive” in [1]; “inactive” in [2]; “inactive” in assay [3]; “inactive” in assay [4]; “inactive” in the assay with CD38, CD38 (gene 952); “inactive” in the assay with CD40, CD40 (gene 958). Also, the outcome with CD69, CD69 (gene 969) is “inactive”; in assay [5], “inactive”; in [6] it was “inactive”; in [7], “inactive”; in assay [8], “inactive”; in assay [9] it was “inactive”. The result in assay [10] and in [11] was inactive.

On to `O=C1CCC(N2C(=O)c3ccccc3C2=O)C(=O)N1` (stereo unspecified), for which the outcome is “inactive” in assay [1]; “inactive” in [2]; “inactive” in [3]; “inactive” in [4]; “inactive” with CD38, CD38 (gene 952); “inactive” with CD40, CD40 (gene 958). Moreover, the outcome with CD69, CD69 (gene 969) was “inactive”; in [5], “inactive”; in [6], “inactive”; in [7] it was “inactive”; in assay [8], “inactive”; in assay [9], “inactive”. Further, the result in [10] and in [11] was inactive.

As to `O=C(O)CCN(C1(C(=O)NO)CCCC1)S(=O)(=O)c1ccc(Oc2ccc(F)cc2)cc1`, the outcome is “inactive” in assay [1]; “inactive” in assay [2]; “inactive” in assay [3]; “inactive” in assay [4]; “inactive” with CD38, CD38 (gene 952); “inactive” in the assay with CD40, CD40 (gene 958). In addition, the outcome was “inactive” with CD69, CD69 (gene 969); “inactive” in assay [5]; “inactive” in assay [6]; “inactive” in assay [8]; “inactive” in assay [9]; “inactive” in assay [10]. Besides, the outcome in assay [11] was inactive.

What is called AC50 is the midpoint of the concentration-response curve, whichever way the signal moves. On to `COc1ccc(/C=C/S(=O)(=O)NC(=O)c2ccc(C)cc2Cl)cc1`, for which the outcome in assay [1] is “inactive”; in assay [2], “inactive”; in [3], “inactive”; in assay [4], “inactive”; with CD38, CD38 (gene 952), “inactive”; with CD69, CD69 (gene 969), “inactive”. Further, the result in assay [5], in [6], in assay [7], in assay [8], in assay [9] and in assay [11] was inactive. For the same compound, the concentration at half-maximal activity (AC50) with CD40, CD40 (gene 958) was 4.18 µM (active); in [10] it was 6.54 µM (active).

Regarding `COCCOc1cc2cc(C(=O)NC3CCN(C(C)C)CC3)n(CC(=O)Nc3ccc(Cl)cn3)c2cn1`, the outcome in assay [1] is “inactive”; in assay [2] it was “inactive”; in assay [3] it was “inactive”; in assay [4], “inactive”; with CD38, CD38 (gene 952) it was “inactive”; in the assay with CD40, CD40 (gene 958), “inactive”. The outcome with CD69, CD69 (gene 969) is “inactive”; in assay [5] it was “inactive”; in assay [6], “inactive”; in assay [7] it was “inactive”; in assay [8], “inactive”; in assay [9], “inactive”. For the same compound, the result in [10] and in assay [11] was inactive.

Take `COC(=O)CC(=O)OC`: the outcome is “inactive” in assay [1]; “inactive” in [2]; “inactive” in assay [3]; “inactive” in [4]; “inactive” in the assay with CD38, CD38 (gene 952); “inactive” with CD40, CD40 (gene 958). The outcome is “inactive” in the assay with CD69, CD69 (gene 969); “inactive” in assay [5]; “inactive” in assay [6]; “inactive” in assay [7]; “inactive” in assay [8]; “inactive” in assay [9]. Moreover, the result in assay [10] and in assay [11] was inactive.

For the compound `CC(C)CCCCCCCOC(=O)CCCCC(=O)OCCCCCCCC(C)C`, the outcome in assay [1] is “inactive”; in [2] it was “inactive”; in assay [3], “inactive”; in assay [4], “inactive”; in the assay with CD38, CD38 (gene 952), “inactive”; with CD40, CD40 (gene 958), “inactive”. Further, the outcome in the assay with CD69, CD69 (gene 969) was “inactive”; in assay [5] it was “inactive”; in assay [6], “inactive”; in assay [7], “inactive”; in assay [8] it was “inactive”; in assay [9] it was “inactive”. For the same compound, the result in [10] and in assay [11] was inactive.
